Test results as given in PubChem BioAssay AID374 (University of Pittsburgh Molecular Library Screening Center, 2006).
In all, about 65,000 compounds went through this assay and about 100 (0.15%) were called active.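 Rule for the calls: active = inhibition above about 50% (limit read from the data); inconclusive = inhibition over screen mean plus 3 SD, below that limit; inactive = the rest.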 The list comes from a sample in which actives are over-represented; it also holds similar structures and randomly drawn compounds.

Each compound was assayed against Dual specificity protein phosphatase 1 (Homo sapiens) (UniProt P28562) (assay: blockers of human DUSP1 activity – biochemical, in vitro, primary screen (AID 374;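 note: 0% = DMSO max control wells and 100% = wells with enzyme stopped by NaOH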)). Details: recombinant MKP-1, OMFP hydrolysis fluorescence; hits give high values;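 compounds tested at a single concentration somewhere between 10 and 100 µM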.
Chain of Dual specificity protein phosphatase 1 (Homo sapiens) (P28562 whole entry, looked up): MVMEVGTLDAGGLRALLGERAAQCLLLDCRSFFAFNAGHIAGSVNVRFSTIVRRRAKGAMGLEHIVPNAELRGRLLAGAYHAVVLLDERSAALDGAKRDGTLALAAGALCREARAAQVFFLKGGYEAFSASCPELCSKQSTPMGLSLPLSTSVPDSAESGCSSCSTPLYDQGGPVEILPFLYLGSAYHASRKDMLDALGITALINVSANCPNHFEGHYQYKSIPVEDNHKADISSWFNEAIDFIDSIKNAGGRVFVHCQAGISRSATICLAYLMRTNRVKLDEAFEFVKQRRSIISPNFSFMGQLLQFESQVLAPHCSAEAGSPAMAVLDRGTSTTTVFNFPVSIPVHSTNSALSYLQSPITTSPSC

inhibition, active:
CCCCNC(=O)CSc1nnc(-c2ccco2)n1C 93.8%
Cc1ccc(Nc2nc(CSc3nnnn3-c3ccccc3)cc(=O)[nH]2)cc1 53.9%

inhibition, inactive:
COc1ccc(S(=O)(=O)Nc2ccc(S(=O)(=O)N3CCCCC3)cc2)cc1OC -11.3%
CC(=NC1CCN(Cc2ccccc2)CC1)c1c(O)[nH]c(=O)[nH]c1=O -4.49%
Cn1c(C(=O)NCCN2CCc3ccccc3C2)cc2c(=O)[nH]c3ccccc3c21 31%
CCOC(=O)CSc1nnc(-c2ccco2)n1C -29.8%
CCCCCCn1c(CN2CCCCC2)nc2c1c(=O)n(C)c(=O)n2C 3.15%
O.O.O.O=S(=O)([O-])OC[C@H]1O[C@@H](O[C@]2(COS(=O)(=O)[O-])O[C@H](OS(=O)(=O)[O-])[C@@H](OS(=O)(=O)[O-])[C@@H]2OS(=O)(=O)[O-])[C@H](OS(=O)(=O)[O-])[C@@H](OS(=O)(=O)[O-])[C@@H]1OS(=O)(=O)[O-].[Al] 9.95%
Cc1ccc(C(=O)Nc2ccccc2C(=O)NC2CCCCC2)cc1S(=O)(=O)N1CCOCC1 15.1%
C[C@H](NC(=O)OC(C)(C)C)c1nnc(SCC(=O)Nc2ccc(Br)cc2)o1 13%
COc1ccccc1Oc1ccc(S(=O)(=O)Nc2cccnc2)cc1 -6.18%
Cc1nc(-c2ccc(NC(=O)c3cccs3)cc2)cs1 -3.52%
COCCCn1c(CCC(=O)O)ccc1-c1ccc(F)cc1 33.1%
COc1ccc(OC)c(C(=O)c2coc3ccc(OC)cc23)c1 3.61%
O=C(O)CSCNC(=O)CC12CC3CC(CC(C3)C1)C2 -17.4%
Cc1ccnc(N2CCN(C(=O)CSc3nc4ccccc4nc3N3CCCCC3)CC2)c1 6.59%
CC(C)C(C(=O)NC1CCCCC1)N(CC1CCCO1)C(=O)CNS(=O)(=O)c1ccc(F)cc1 (centres undefined) 42%
Cn1c(SCC(=O)c2cccs2)nnc1-c1ccco1 0.18%
CCOC(=O)N1CCN(Cc2oc(CO)cc(=O)c2O)CC1 30.4%
CN1c2ccccc2-c2nc3ccccc3n2C1c1ccco1 (centres undefined) -25.5%
COc1cc(Br)cc(/C=N/c2ncn[nH]2)c1O -1.54%
CCN(CC(=O)Nc1ccc2c(c1)OCCO2)Cc1cc(=O)oc2cc(C)c(C)cc12 12.7%
CCCNc1ncnc2sc(C)c(C)c12 6.02%
CCSC(C)CC1C/C(=N/O)c2c(C)noc2C1 (centres undefined) 12.5%
